CatB block – inhibitors of human cathepsin B. P07858. purified cathepsin B, fluorogenic substrate, fluorescence. inhibition, %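 (tested at 10 µM)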. 0.1% of 63,000 active. AID 453; in the data active means inhibition above about 21%
CatB mix inh – human cathepsin B inhibition by mixtures; 0.06% of 62,000 active; P07858; inhibition, %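 (ten-compound pools at 5 µM per compound and 50 µM total)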; Purified cathepsin B, AMC dipeptide fluorescence, compound mixtures; in the data active means inhibition above about 22%, passing the limit was not always enough; inconclusive means no clear call, values can overlap the other calls
Hsp90 block – displaces geldanamycin probe from tumor Hsp90; P07900; NCI-N417 lysate Hsp90, Cy3B-geldanamycin FP displacement; inhibition, % at 30 µM; 0.35% of 64,000 active;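 active means inhibition above 50%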
CatL block – inhibitors of human cathepsin L; purified cathepsin L, fluorogenic substrate, fluorescence; inhibition, %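 (tested at 10 µM)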; 0.17% of 58,000 active; AID 460; in the data active means inhibition above about 45%
Target sequence (P07711 114-288 limits assumed): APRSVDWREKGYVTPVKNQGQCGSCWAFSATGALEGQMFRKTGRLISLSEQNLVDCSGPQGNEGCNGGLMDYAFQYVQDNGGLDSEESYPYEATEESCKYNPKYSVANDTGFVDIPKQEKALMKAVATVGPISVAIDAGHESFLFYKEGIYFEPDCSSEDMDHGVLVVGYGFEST
Target sequence (P07711 292-333 limits assumed): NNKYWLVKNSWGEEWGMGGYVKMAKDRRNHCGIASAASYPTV
CatS block – blocks human cathepsin S protease activity; inhibition, %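 (tested at 5 µM per compound within 10-compound mixtures)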; 0.06% of 62,000 active; recombinant cathepsin S, AMC dipeptide fluorescence, pooled mixtures; P25774; in the data active means inhibition above about 32%, passing the limit was not always enough; inconclusive means no clear call, values can overlap the other calls
Target sequence (P25774 115-331 limits assumed): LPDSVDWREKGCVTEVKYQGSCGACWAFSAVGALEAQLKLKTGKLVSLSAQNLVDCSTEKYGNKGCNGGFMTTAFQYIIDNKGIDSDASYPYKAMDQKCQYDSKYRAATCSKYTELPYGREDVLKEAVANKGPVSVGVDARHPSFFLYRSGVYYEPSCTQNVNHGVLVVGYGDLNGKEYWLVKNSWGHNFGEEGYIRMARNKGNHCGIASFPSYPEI
Htt clearance – mutant huntingtin protein clearance; HeLa Exon1htt(103Q)mCFP, aggregate imaging; zero = plate's median compound well; inhibition, % at 1.5 µM; 0.42% of 47,000 active;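 active means inhibition of aggregate fluorescence above about 70%, also judged a hit by eye on the cell image, limit read from the data, passing the limit was not always enough; inconclusive means no rule stated for this call; inactive means not judged a hit on image review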;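 further: cells exposed to compound for three days before fixation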
Large screens that a line does not name were inactive. Shown are actives, neighbours in structure and some others; about 0.71% of the full set was active somewhere.

Cn1c(C(=O)NCCN2CCN(Cc3ccccc3)CC2)cc2c(=O)n(C)c3ccccc3c21	CatS block 58 (no result: Htt clearance)
CC(=O)Nc1cccc(-c2csc(NCc3ccco3)n2)c1	none (no result: Htt clearance)
CNC(=O)CN(c1cccc(Br)c1)S(C)(=O)=O	none
O=C(CN(Cc1ccccc1)S(=O)(=O)c1ccc(F)cc1)NCCC1=CCCCC1	Htt clearance 76 (no result: CatB block, CatB mix inh, Hsp90 block, CatL block, CatS block)
Cc1oc2c(O)c(O)ccc2c(=O)c1-c1cnn(-c2ccccc2)c1	none (no result: Hsp90 block, CatL block, Htt clearance)
Cc1cc(S(=O)(=O)Nc2cc(C)c(O)c(C)c2)c(C)s1	none (no result: CatB block, CatB mix inh, Hsp90 block, CatL block, CatS block)
C[C@H]1CC2C3CCC4=CC(=O)C=C[C@]4(C)[C@@]3(Cl)[C@@H](O)C[C@]2(C)[C@@]1(O)C(=O)CO (stereo partly drawn)	none (no result: CatB block, CatB mix inh, CatL block, CatS block, Htt clearance)
COCCn1c(SCC(=O)Nc2nnc(C)s2)nnc1-c1ccncc1	none (no result: Htt clearance)
C=CCNC(=O)CN(c1cccc(Br)c1)S(C)(=O)=O	Hsp90 block 88 (no result: Htt clearance)
CCN(CC)CCC(=O)Nc1cc(OC)cc2cccnc12	none (no result: CatB block, CatB mix inh, CatL block, CatS block, Htt clearance)
COc1ccccc1NC(=O)Nc1nc(-c2cccnc2)nc2ccccc12	none (no result: CatB block, CatB mix inh, CatL block, CatS block, Htt clearance)
CCCC(=O)Nc1ccc(C(=O)Nc2nnc(COC)s2)cc1	none (no result: CatL block, Htt clearance)
COC(=O)c1ccc2c(c1)SC1=C(CCCC1=O)N2	Hsp90 block 85
Cn1c(C(=O)NCCN2CCCCCC2)cc2c(=O)n(C)c3ccccc3c21	CatS block 69
O=C(O)c1ccccc1C1=Nc2ccc(O)cc2Oc2cc(O)ccc21	Hsp90 block 61
CC1(C)CC(=O)c2cc(OCC(=O)NCCCN3CCN(c4ccc(F)cc4)CC3)ccc2O1	none (no result: Htt clearance)
Cc1nc(N2CCC(C)CC2)c2c(C)c(C(=O)O)sc2n1	Htt clearance 80
COc1ccc(OC)c2c(C)cc(N3CCCN(C)CC3)nc12	none (no result: Hsp90 block, Htt clearance)
Nc1nonc1-c1nc2ccccc2n1Cc1ccc(Cl)cc1	none (no result: Htt clearance)
CCc1ccccc1NC(=O)Cn1nnc(-c2cccs2)n1	none
Cn1c(C(=O)NCCCN2CCOCC2)cc2c(=O)n(C)c3ccccc3c21	CatS block 47
Cc1ccc(Cn2c(-c3nonc3N)nc3ccccc32)cc1	CatB block 22
Cn1c(=O)c2c(nc(SCC(=O)NCc3ccc4c(c3)OCO4)n2Cc2ccc(Cl)cc2)n(C)c1=O	Htt clearance 81 (no result: CatB block, CatB mix inh, Hsp90 block, CatL block, CatS block)
O=S(=O)(c1ccccc1F)N(Cc1ccco1)Cc1nnc(-c2ccccc2Br)o1	CatL block 47
CCn1cc(C(=O)O)c(=O)c2cc(F)c(N3CCNC(C)C3)c(F)c21 (stereo not drawn)	none (no result: CatB block, CatB mix inh, CatL block, CatS block, Htt clearance)
CCOC(=O)COc1ccc(S(=O)(=O)N2CCN(c3ccccc3F)CC2)cc1	Htt clearance 82
Cc1ccc(OCC(O)C(C)NC(C)C)c2c1CCC2 (stereo not drawn)	none (no result: CatB block, CatB mix inh, CatL block, CatS block, Htt clearance)
CC(=O)Oc1cc2c(C(=O)NCCCN3CCOCC3)c(C)oc2c2ccccc12	Hsp90 block 94 (no result: Htt clearance)
Clc1ccc(OCc2nnc(-c3ccccc3Br)o2)cc1	none
COc1cc(Cn2c(-c3nonc3N)nc3ccccc32)ccc1C	CatB block 50
O=C(COc1ccc(F)cc1)NCC1CCCO1 (stereo not drawn)	Htt clearance 71 (no result: CatL block)
CCOc1ccc(NS(=O)(=O)c2ccc(NS(C)(=O)=O)cc2)cc1	CatL block 76 (no result: Htt clearance)
Cc1oc2c(O)c(O)ccc2c(=O)c1-c1ccccc1	Hsp90 block 70 (no result: Htt clearance)
COc1ccc(OC)c(-n2c(C)nc3cc(C(=O)O)ccc32)c1	Hsp90 block 61, Htt clearance 74
CCCCc1[nH]nc2c1C1(C(=O)N(CC)c3ccccc31)C(C#N)=C(N)O2 (stereo not drawn)	CatB block 25
CCOC(=O)c1ccc(NC(=O)C(CC)(CC)C(=O)OCC)cc1	none (no result: Htt clearance)
O=C(NCCCN1CCOCC1)c1cc2ccccc2oc1=O	none
CC1CCN(CCCNC(=O)c2cc3c(=O)n(C)c4ccccc4c3n2C)CC1	CatS block inconclusive
COCc1nnc(NC(=O)c2ccc(NC(C)=O)cc2)s1	Htt clearance 84
Cc1cc(-c2ccccc2C(=O)O)on1	none
C=COCCn1c(-c2nonc2N)nc2ccccc21	CatB mix inh 55, CatL block 86, CatS block inconclusive
COc1ccccc1C1NC(=O)NC(C)=C1C(C)=O (stereo not drawn)	Htt clearance 71
Cc1cccc(NC(=O)Cn2nnc(-c3cccs3)n2)c1C	Hsp90 block 54
CCOC(=O)c1sc(NC(=O)CSc2nnc(-c3ccc(OC)cc3)n2CCOC)nc1C	Hsp90 block 85
COc1cccc(Cn2c(-c3nonc3N)nc3ccccc32)c1	CatB block 39, CatL block 50 (no result: Htt clearance)
